Results as given in PubChem BioAssay.
Values joined by “and” are separate entries in the source; they are usually repeats but may differ in a detail not shown here. Identical values can stand only once. Active and inactive are the calls of the source.

How the values were obtained:
[1] = binders of probe aFSTL3 on microarray, primary screen, stem cell growth factor project, biochemical, small-molecule microarray, fluorescence 635/667 (AID 1064); settings: higher = more signal;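 also: measures binding of the biotinylated anti-FSTL3 antibody to printed compounds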
[2] = binders from COS7 lysate, DM2A8 probe, primary screen, torsin A project, cell lysate, small-molecule microarray, fluorescence 635/667 (AID 1065); settings: higher = more signal, COS7 lysate expressing mutant human TOR1A
[3] = binders of probe aFGF2 on microarray, primary screen, stem cell growth factor project, biochemical, small-molecule microarray, fluorescence 635/667 (AID 1067); settings: higher = more signal;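 also: measures binding of biotinylated aFGF2 protein to printed compounds on slides; z-score merges feature fluorescence and signal-to-noise across triplicate slides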
[4] = binders of probe aFGF10 on microarray, primary screen, stem cell growth factor project, biochemical, small-molecule microarray, fluorescence 635/667 (AID 1071); settings: higher = more signal;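 also: score merges 667 nm spot intensity and signal to noise from triplicate slides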
[5] = target: Neurogenic locus notch homolog protein 2 (Homo sapiens) (UniProt Q04721); experiment: Notch2 binders on small-molecule microarrays, primary screen, biochemical, small-molecule microarray, 635 nm fluorescence, stem cell growth factors (AID 1073); settings: Notch2 binding, higher = more signal
[6] = target: Pro-neuregulin-1, membrane-bound isoform (Homo sapiens) (UniProt Q02297); experiment: NRG1 binders on small-molecule microarrays, primary screen, psychiatric disease protein project, biochemical, small-molecule microarray, fluorescence 635/667 (AID 1075); settings: NRG1 binding, 635 nm fluorescence, higher = more signal;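 also: score combines 667 nm spot fluorescence with signal to noise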
[7] = test system: Neuregulin-1 EGF-like domain; experiment: binders of neuregulin-1 EGF-like domain, primary screen, biochemical, small-molecule microarray, 635 nm fluorescence (AID 1081); settings: small-molecule microarray binding, higher = more signal;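 also: binding of the protein to compounds printed on small-molecule microarray slides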
[8] = FRG1 promoter luciferase signal modulators, primary screen, FRG1 inhibition for FSHD, cell-based, C2C12 myotubes, firefly/Renilla luciferase, luminescence (AID 1084); settings: higher = more signal, called active from +8 up or from −8 down
[9] = binders of probe aFST on microarray, primary screen, stem cell growth factor project, biochemical, small-molecule microarray, fluorescence 635/667 (AID 1086); settings: higher = more signal;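 also: score merges 667 nm fluorescence with signal-to-noise of each printed compound spot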
[10] = binders of probe aHhip on microarray, primary screen, stem cell growth factor project, biochemical, small-molecule microarray, fluorescence 635/667 (AID 1087); settings: higher = more signal;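 also: score merges spot fluorescence at 667nm with spot signal to noise ratio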

Sequence of Pro-neuregulin-1, membrane-bound isoform (Homo sapiens) (Q02297 whole entry, looked up, the tested form may be a part, canonical isoform): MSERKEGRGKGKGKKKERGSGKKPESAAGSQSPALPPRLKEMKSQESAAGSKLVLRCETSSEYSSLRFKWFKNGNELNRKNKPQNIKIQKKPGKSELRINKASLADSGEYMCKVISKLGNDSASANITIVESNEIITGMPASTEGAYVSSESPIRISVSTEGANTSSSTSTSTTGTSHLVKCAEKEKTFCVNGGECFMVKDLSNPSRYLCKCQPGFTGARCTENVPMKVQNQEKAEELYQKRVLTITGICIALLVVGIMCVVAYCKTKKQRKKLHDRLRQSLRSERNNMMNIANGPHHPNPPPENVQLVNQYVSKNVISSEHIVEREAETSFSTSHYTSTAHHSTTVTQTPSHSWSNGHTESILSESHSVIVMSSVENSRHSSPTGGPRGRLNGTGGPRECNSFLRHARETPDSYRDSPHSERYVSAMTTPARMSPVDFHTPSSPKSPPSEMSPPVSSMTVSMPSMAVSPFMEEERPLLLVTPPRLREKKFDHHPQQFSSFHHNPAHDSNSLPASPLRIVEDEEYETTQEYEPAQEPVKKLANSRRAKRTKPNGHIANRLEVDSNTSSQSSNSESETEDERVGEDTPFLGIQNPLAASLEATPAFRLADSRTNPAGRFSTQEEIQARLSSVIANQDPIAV
Sequence of Neurogenic locus notch homolog protein 2 (Homo sapiens) (Q04721 whole entry, looked up, canonical isoform): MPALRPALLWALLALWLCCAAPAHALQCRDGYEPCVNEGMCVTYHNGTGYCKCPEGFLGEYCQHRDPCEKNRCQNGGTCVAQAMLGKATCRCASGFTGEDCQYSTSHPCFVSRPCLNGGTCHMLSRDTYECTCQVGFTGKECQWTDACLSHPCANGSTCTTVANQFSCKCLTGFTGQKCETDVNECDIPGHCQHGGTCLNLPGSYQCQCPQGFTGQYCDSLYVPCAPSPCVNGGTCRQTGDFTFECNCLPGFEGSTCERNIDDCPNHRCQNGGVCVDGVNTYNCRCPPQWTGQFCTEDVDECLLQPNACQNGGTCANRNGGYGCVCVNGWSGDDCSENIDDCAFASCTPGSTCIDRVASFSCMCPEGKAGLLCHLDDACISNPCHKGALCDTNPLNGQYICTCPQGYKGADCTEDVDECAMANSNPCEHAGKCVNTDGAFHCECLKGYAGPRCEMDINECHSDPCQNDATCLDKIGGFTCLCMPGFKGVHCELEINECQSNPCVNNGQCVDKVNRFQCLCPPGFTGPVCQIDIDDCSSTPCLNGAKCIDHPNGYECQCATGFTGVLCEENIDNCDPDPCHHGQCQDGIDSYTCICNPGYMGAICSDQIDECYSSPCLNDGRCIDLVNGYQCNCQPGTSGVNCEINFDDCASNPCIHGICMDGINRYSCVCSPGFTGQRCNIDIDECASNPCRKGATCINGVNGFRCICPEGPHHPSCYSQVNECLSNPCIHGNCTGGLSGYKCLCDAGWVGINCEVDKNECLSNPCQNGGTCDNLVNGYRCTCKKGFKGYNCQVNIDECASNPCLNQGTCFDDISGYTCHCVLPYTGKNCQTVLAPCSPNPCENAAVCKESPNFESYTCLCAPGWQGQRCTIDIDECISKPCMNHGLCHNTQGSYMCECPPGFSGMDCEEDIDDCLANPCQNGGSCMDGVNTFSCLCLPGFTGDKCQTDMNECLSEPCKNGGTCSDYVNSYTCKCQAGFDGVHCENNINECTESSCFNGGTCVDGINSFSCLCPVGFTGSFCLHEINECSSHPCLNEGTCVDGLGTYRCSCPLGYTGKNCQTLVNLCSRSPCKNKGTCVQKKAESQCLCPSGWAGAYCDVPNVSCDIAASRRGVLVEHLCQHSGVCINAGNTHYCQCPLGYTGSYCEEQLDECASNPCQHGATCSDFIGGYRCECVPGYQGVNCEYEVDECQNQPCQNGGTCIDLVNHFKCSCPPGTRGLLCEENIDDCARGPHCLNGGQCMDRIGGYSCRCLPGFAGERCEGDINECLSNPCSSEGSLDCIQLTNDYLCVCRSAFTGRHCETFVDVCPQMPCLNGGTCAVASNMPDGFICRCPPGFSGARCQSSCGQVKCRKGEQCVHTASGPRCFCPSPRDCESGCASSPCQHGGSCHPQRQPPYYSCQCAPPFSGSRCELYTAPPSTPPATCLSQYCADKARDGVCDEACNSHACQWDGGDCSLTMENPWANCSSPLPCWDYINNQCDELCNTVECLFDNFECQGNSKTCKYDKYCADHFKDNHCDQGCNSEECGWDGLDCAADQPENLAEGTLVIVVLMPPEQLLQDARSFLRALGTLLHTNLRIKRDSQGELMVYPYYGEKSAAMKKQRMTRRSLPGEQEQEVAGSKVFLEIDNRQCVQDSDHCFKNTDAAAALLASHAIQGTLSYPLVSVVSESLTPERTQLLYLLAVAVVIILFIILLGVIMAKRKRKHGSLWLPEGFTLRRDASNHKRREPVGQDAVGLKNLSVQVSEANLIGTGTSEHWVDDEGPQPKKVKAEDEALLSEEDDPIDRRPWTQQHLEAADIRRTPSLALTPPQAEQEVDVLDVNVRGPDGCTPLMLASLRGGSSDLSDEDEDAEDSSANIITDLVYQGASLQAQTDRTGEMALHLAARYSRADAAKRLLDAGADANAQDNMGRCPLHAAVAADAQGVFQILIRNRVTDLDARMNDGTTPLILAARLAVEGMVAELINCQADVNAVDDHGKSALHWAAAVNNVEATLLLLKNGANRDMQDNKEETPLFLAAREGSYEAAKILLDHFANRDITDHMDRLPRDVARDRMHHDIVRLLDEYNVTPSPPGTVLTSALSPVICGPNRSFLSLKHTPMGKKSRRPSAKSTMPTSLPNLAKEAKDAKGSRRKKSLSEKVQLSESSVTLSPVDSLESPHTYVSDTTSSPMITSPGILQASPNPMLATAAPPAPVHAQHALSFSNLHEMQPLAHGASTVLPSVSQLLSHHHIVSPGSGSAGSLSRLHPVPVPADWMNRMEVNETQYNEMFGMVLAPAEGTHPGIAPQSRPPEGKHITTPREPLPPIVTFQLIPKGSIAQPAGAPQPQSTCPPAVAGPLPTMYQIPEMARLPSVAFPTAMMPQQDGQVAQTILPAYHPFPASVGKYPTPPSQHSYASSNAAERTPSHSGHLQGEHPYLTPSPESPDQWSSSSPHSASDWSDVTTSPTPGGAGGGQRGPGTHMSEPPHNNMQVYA

| Structure (SMILES) | composite z-score [1] | composite z-score [2] | composite z-score [3] | composite z-score [4] | composite z-score [5] | composite z-score [6] | composite z-score [7] | z-score [8] | composite z-score [9] | composite z-score [10] |
| --- | --- | --- | --- | --- | --- | --- | --- | --- | --- | --- |
| CN1C(=O)C2CC=C([C@H]3Oc4ccccc4S(=O)(=O)N4CCC[C@@H]34)CC2C1=O (stereo not given in full) | -0.203 and -0.0284 | 0.157 and 0.0061 | -0.133 and -0.149 | 0.0694 and -0.0366 | -1.05 and -0.369 | 0.75 and -0.641 | 0.151 and -0.561 | 0.74 (inactive) and 1.05 (inactive) | -0.311 and -0.365 | -0.0645 and -0.123 |
| C=CCN(C(=O)C1N(c2c(Cl)cccc2CO)C(=O)C2C(C(=O)O)C3C=CC21O3)c1ccc(OC)cc1 (stereo not given) | 0.778 and 0.859 | -1.57 and -1.33 | -0.119 and -0.252 | -0.653 and -1.76 | -1.09 and -1.92 | -0.515 and -0.497 | 0.507 and -0.579 | 1.48 (inactive) and -1.39 (inactive) | -0.826 and -0.934 | -0.283 and -0.517 |
| C=C[C@H](C)[C@@H](O)c1ccc(OCCO)cc1 | 0.535 and 0.672 | -0.549 and -0.859 | -0.215 and -0.188 | -0.907 and -0.473 | -1.9 and -0.991 | -0.612 and 0.783 | -0.0529 and 0.395 | 1.94 (inactive) and 2.3 (inactive) | -0.552 and -0.723 | -0.204 and -0.0393 |
| C=CCN(CCCCC)C(=O)C1N(CCOCCO)C(=O)C2C(C(=O)O)C3C=CC21O3 (stereo not given) | 0.555 and 0.963 | -0.771 and -0.902 | -0.191 and -0.283 | -1.87 | -0.459 and -2.05 | 0.17 and -0.496 | 0.891 and 1.05 | 0.306 (inactive) and 0.0282 (inactive) | -0.211 and -0.726 | -0.171 and -0.182 |
| C=CCN(CCCC)C(=O)C1N(CCCCCCO)C(=O)C2C(C(=O)O)C3C=CC21O3 (stereo not given) | 1.42 and 1.34 | -0.0373 and -0.98 | -0.153 and -0.112 | -0.0134 and -0.092 | -2.57 and -2.12 | -0.506 and 0.0117 | 0.796 and 1.46 | 0.591 (inactive) and 0.91 (inactive) | -1.41 and -0.957 | -0.383 and -0.204 |
| C=CCN(C(=O)C1N(CCCCCCO)C(=O)C2C(C(=O)O)C3C=CC21O3)c1ccc(OC)cc1 (stereo not given) | 0.859 and 1.23 | -0.585 and -0.754 | -0.241 and -0.18 | -2.33 and -1.4 | -2.07 and -1.8 | 1.12 and -1.47 | 0.786 and -1.16 | 0.608 (inactive) and 0.789 (inactive) | -0.718 and -0.496 | -0.126 and 0.0623 |
| CC(CO)N1C(=O)[C@@H]2C3C(=O)OCCC=C[C@H]3OC23C=CCN(Cc2ccccc2)C(=O)[C@@H]13 (stereo not given in full) | 0.144 and 0.708 | 1.03 and -0.0188 | -0.162 and -0.111 | -0.691 and 0.0659 | -1.24 and -0.565 | -0.852 and 1.22 | 1.08 and 0.738 | 0.587 (inactive) and 0.0791 (inactive) | -0.41 and -0.455 | -0.236 and -0.34 |
| C[C@@H](ON=C1[C@H]2CCn3c(=O)n(-c4ccccc4)c(=O)n3[C@H]2[C@H](O)[C@@H]2O[C@H]12)c1cn([C@H](CO)Cc2ccccc2)nn1 | -0.289 | 0.316 | -0.113 | 0.449 | 0.308 | 0.11 | 0.536 | 0.887 (inactive) | 0.0701 | -0.64 |
| CC(C)OC(=O)C=C1C[C@@H](c2ccccc2)O[C@@H](c2ccccc2)O1 | -0.682 and -0.0971 | 0.935 and 1.2 | -0.0695 and 0.0305 | 1.04 and 1.05 | 1.45 and 1.59 | 0.482 and 1.23 | 1.1 and 1.18 | -0.778 (inactive) and -0.828 (inactive) | 0.904 and 0.743 | 0.194 and 0.126 |
| C[C@@H](c1ccccc1)N1C(=O)[C@H]2[C@H]3[C@H](O)[C@H](O)CC(=O)[C@@H]3CC[C@H]2C1=O | -0.289 | 0.118 | -0.0193 | 0.534 | 0.694 | -0.0676 | 0.603 | -1.06 (inactive) | 0.435 | -0.0672 |
| C=CCN1C(=O)[C@]2(O[C@H](CCn3cc(CCO)nn3)[C@@H]([Si](C)(C)c3ccc(OC)cc3)[C@@H]2C)c2cc(N3C(=O)c4cccc5cccc3c45)ccc21 | -0.298 and -0.359 | 1.1 and -0.4 | -0.0069 and -0.0563 | 0.678 and 0.735 | 0.285 and 0.226 | 1.19 and 0.465 | 1.03 | -2.77 (inactive) and -2.7 (inactive) | 0.115 and -0.305 | -0.0618 and 0.157 |
| CC(CO)N1C(=O)[C@@H]2C3C(=O)OCCC=C[C@H]3OC23C=CCN(Cn2nnc4ccccc42)C(=O)[C@@H]13 (stereo not given in full) | 0.634 and 0.0762 | -1.37 and 0.709 | -0.187 and -0.0234 | 0.0583 and 0.509 | -1.7 and -0.0585 | 1.32 and 1.91 | 1.5 and 1.48 | -0.191 (inactive) and 0.519 (inactive) | -0.545 and -0.255 | -0.137 and -0.228 |
| CCOC(=O)[C@H](CC(C)C)NC(=O)CCC1CC(OC(=O)NCc2cccc3ccccc23)CC2(CCCC(COC(=O)NCc3ccccc3)O2)O1 (stereo not given in full) | -0.289 | -0.0297 | -0.116 | 0.129 | -0.362 | -0.421 | -0.0852 | 2.99 (inactive) | -0.0955 | -0.143 |
| Cc1ccc(S(=O)(=O)N[C@H]2COC(=O)[C@@H](C)COC(=O)[C@H](C)NC(=O)CC=C[C@H]2C)cc1 | -0.574 | 1.03 | -0.116 | 0.604 | 0.192 | -0.476 | -0.132 | 0.691 (inactive) | -0.154 | -0.0618 |
| CC(C)[Si]1(C(C)C)OCc2cc(C3CC3)nc(CCc3ccccc3)c21 | -0.141 and -0.208 | -0.305 and 0.114 | -0.0412 and -0.16 | -0.124 and 0.172 | 0.0069 and 0.589 | -0.352 and -0.0692 | -1.21 and -0.253 | -0.218 (inactive) and 0.53 (inactive) | 0.0391 and 0.169 | -0.0237 and -0.118 |
| C[C@@H]1CC[C@H]2C(=O)N3[C@@H](CC[C@@H](C)[C@@H]3c3ccc(-c4ccco4)cc3)C(=O)N2[C@H]1c1ccc(-c2ccco2)cc1 | -0.23 and 1.14 | 0.762 and 1.98 | -0.0084 and -0.0668 | 0.906 and 1.16 | 0.422 and 1.15 | 0.992 and 0.667 | 1.29 and 1.3 | -0.248 (inactive) and 0.445 (inactive) | 0.443 and 1.26 | 0.132 and 0.259 |
